# HSF1 inh: HSF1 inhibition; activity change, negative = inhibition, % at 7.5 µM (by protocol); NIH3T3-HGL HSE-luciferase, MG132-induced, luminescence 8 h; stronger effect = lower value; AID 2098; 300,000 tested, 0.77% active;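 active means more than half of replicate wells show activity change below -50%, luminescence cut by over half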;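 further: luciferase reports HSF-1 transcriptional activity via heat shock element; 0% = median of DMSO wells and -100% = zero luminescence signal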
# FXN GAA850 act: activators of GAA850 frataxin (FXN) promoter; HEK293 lucGAA850 FXN promoter luciferase reporter, 24 h; percent of 10 µM SAHA response; activation, % at 6 µM; 360,000 tested, 0.56% active;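 active means activation above the average of all compounds screened plus 3 SD, cutoff fixed separately per campaign, cut at about 7.5% in these data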;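 further: 0% = DMSO wells and 100% = 10 µM SAHA wells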
# HSF-1 act: increases HSF-1 driven luciferase reporter signal; AID 504408; NIH3T3-HGL HSF-1 luciferase reporter, MG132, 8 h; 100% = twice DMSO control signal; activation, % at 9 µM; 300,000 tested, 1.7% active;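 active means mean replicate activation of at least 50% with a set share of replicates each reaching 50%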;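 further: 0% = median of the neutral control wells and 100% = twice that signal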
# AHR act: activates the human aryl hydrocarbon receptor. P35869. 320,000 tested, 2.5% active. AHR-responsive luciferase reporter cells, luminescence. activation, % at 5 µM. AID 2796; in the data active means activation above about 47%;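 further: 0% = vehicle wells and 100% = reference agonist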
# Target sequence (P35869 whole entry, looked up): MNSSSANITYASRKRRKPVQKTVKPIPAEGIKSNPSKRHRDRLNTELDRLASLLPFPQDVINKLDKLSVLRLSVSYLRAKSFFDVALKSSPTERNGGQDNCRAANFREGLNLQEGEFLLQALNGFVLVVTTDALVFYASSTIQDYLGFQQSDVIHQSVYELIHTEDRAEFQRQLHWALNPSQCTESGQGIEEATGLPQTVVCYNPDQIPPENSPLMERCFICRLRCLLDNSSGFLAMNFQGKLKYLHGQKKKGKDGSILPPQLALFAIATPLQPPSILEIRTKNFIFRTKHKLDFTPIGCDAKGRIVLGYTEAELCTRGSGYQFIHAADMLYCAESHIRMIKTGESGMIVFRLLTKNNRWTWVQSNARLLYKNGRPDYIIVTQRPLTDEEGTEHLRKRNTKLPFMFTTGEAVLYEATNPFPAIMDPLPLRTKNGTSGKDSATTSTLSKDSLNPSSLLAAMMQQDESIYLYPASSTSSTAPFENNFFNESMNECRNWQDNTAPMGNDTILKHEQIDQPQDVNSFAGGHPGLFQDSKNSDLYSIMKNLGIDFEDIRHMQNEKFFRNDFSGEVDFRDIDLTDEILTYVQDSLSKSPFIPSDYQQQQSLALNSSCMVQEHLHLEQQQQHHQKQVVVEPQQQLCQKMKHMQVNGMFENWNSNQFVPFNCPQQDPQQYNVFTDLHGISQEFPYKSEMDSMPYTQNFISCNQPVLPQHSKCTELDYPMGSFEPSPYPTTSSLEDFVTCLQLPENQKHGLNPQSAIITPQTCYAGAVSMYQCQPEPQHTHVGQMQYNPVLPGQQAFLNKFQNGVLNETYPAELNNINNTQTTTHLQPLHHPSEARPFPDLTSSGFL
# Numbers without * were called inactive; . = not tested or not shown. This is a sample that favours compounds with a hit; in the whole collection about 4.6% have one here.
SMILES,HSF1 inh,FXN GAA850 act,HSF-1 act,AHR act
COc1cc(/C=N/NC(=O)c2ccc(COc3ccccc3Cl)o2)cc(Br)c1O,-35.8,2.1,-52.7,40.3
CC(=O)Nc1ccc(NC(=O)CSc2nncn2C)cc1,-4.5,0.9,11.2,0.7
O=C(Nc1ccc(-c2csc(Nc3cccc(C(F)(F)F)c3)n2)cc1)c1ccccc1,4.4,-0.5,26.6,78.1*
O=C(OCC1CC(c2ccccc2)=NO1)c1ccc(Br)cc1 (configuration not stated),-5.6,1.3,15.5,-2.9
COC(=O)c1[nH]c2ccccc2c1NC(=O)/C=C/c1ccc2c(c1)OCO2,23.9,0.8,78.2*,5.9
O=C(CNC(=O)c1ccc2c(c1)OCCO2)N/N=C/c1ccc(Cl)cc1,-6.3,1.8,-4.0,3.2
COc1ccc(C(=O)c2sc(NC(C)C)nc2N)cc1OC,.,5.3,.,42.8
O=C(CNc1ccccc1)c1ccc([N+](=O)[O-])cc1,0.4,3.4,-2.8,63.4*
CC(NS(C)(=O)=O)C(c1cccs1)N1CCN(C)CC1 (configuration not stated),-2.2,1.2,-1.5,4.0
COc1cccc(N(C(=O)c2cccs2)c2nc3ccccc3s2)c1,-66.8*,4.6,-73.6,1.8
CCOC(=O)N1CCN(c2nc(C)c3c(n2)CCCC3=O)CC1,-69.5*,4.1,-77.2,-11.0
COc1ccc(NC(=O)C(NCC(C)C)c2ccccc2)cc1Cl (configuration not stated),29.8,-0.4,71.2*,-0.4
Clc1ccc(-c2nc(NCCN3CCOCC3)c3ccccc3n2)cc1,19.4,4.8,24.2,63.2*
Cc1occc1-c1nnc(SCC(=O)c2c[nH]c3ccccc23)n1C,.,0.8,.,19.4
COCCNC(=O)c1nn2c(C(F)(F)F)cc(-c3ccccc3)nc2c1Br,.,-0.1,.,.
O=[N+]([O-])c1ccc2nc(-c3ccncc3)[nH]c2c1,-3.9,2.4,5.3,22.1
CCc1nc2c(OCCC3CCCCC3)cccn2c1N(C)C(=O)COc1ccccc1,.,-0.5,.,.
Cc1cc(Cl)c2oc(C(=O)N3CCN(c4ccncc4)CC3)c(C)c2c1,-6.1,0.6,-8.3,17.7
COc1ccc2c(c1)CCc1c(C(=O)N3CC4(C)CC3CC(C)(C)C4)noc1-2 (configuration not stated),54.7,1.8,84.2*,-2.5
CC(=O)c1ccc(NC(=O)c2onc(C)c2Cl)cc1,9.4,2.6,12.7,9.1
O=C(NNc1c(Cl)cccc1Cl)C1CCC1,19.5,0.4,53.0*,2.3
COc1cc(-c2nc3ccc(C)cn3c2NCc2ccccc2)ccc1SC1CCCCC1,-3.6,1.3,-5.7,10.4
O=c1c(Cl)c(Cl)cnn1Cc1ccccc1Cl,23.5,.,49.3,0.5
c1ccc(-c2nc(-c3cccnc3)cs2)cc1,9.3,1.9,21.3,.
O=C(COC(=O)C1(c2ccccc2F)CCCC1)N1CCc2ccccc21,-61.4*,3.3,-64.4,3.3
SMILES,HSF1 inh,FXN GAA850 act,HSF-1 act,AHR act
O=C(O)c1cc(N=Nc2c(O)ccc3ccccc23)cc(C(=O)O)c1,.,1.4,.,.
CC(=O)Nc1cccc(N/C=C(\C=O)c2nc3ccccc3o2)c1,-1.8,2.7,3.7,58.8*
Brc1ccc(CNc2ccc3ncccc3c2)cc1,47.1,3.4,79.4*,.
Cc1cc(C(C)(C)C)ccc1Oc1cccc2c1S(=O)(=O)N(C1CCCC1)CC(COCc1ccccc1)O2 (configuration not stated),.,0.6,.,.
COc1ccc(C(=O)NC(=S)NCc2cccnc2)cc1[N+](=O)[O-],-2.9,1.7,7.3,76.4*
FC(F)(F)c1cnc(/C=C/Nc2ccccc2Cl)c(Cl)c1,10.6,-1.1,51.8*,6.4
CC(=O)Nc1ccc(NC(=O)C2CC(=O)N(C(C)C)C2)cc1 (configuration not stated),-3.5,0.7,-4.8,0.9
CCn1c2ccccc2c2cc(NC(=O)c3ccc(Br)o3)ccc21,8.0,-2.0,-6.0,62.7*
CC(=O)n1cc([C@@H]2C=C(C(=O)Nc3ccccc3)O[C@H](OCCCCO)C2)c2ccccc21,4.3,-0.8,7.5,56.5*
Cc1cc(OCC(=O)N(Cc2ccco2)C2CCS(=O)(=O)C2)cc(C)c1Cl (configuration not stated),11.0,0.3,57.1*,5.1
COc1ccc(C(=O)Nc2sc3c(c2C#N)CCN(C(C)=O)C3)cc1,-3.9,-1.8,-8.7,-5.7
O=C(NO)c1cc(OCC(F)(F)F)ccc1OCC(F)(F)F,-2.2,1.7,-4.2,1.5
Cc1ccc(S(=O)(=O)NC(=O)c2ccccc2)cc1C(C)C,1.7,1.2,8.2,-0.5

# Screens as filed in PubChem BioAssay.
